In PubChem BioAssay AID1626 (SRMLSC, 2009):
In all, about 220,000 compounds went through this assay and about 2,000 (0.91%) were called active. Not shown: some 2% with an inconclusive outcome. The list is a sample of the results. Results with a measured potency or affinity are listed apart. Unmarked numbers belong to inactive results. Cut-off read from the data, not from the text of the source: inconclusive = inhibition above about 80% without an active follow-up result; inactive = below that; test concentration not stated here.

Assay: M. tuberculosis H37Rv growth inhibitors, H37Rv strain (AID 1626);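 note: bacteria incubated seven days before Alamar blue readout; 0% = bacteria only wells and 100% = bacteria with antibiotic wells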
Conditions: stronger effect = higher value, concentration not given here
NC(=O)CC[C@@H]1NC(=O)[C@@H]2CCCN2C(=O)c2cc([N+](=O)[O-])cc(I)c2NCCCC[C@@H](C(=O)NC(CC(=O)O)C(N)=O)NC1=O (stereo partly specified) showed an inhibition of 0.47%.
For Cc1ccc(NC(=O)CSc2nnc(-c3n[nH]c4ccccc34)n2-c2ccccc2)c(C)c1, the inhibition was 14.9%.
Compound COc1ccc(Cl)cc1Nc1nc(C)cc(C)c1C(N)=O has an inhibition of -2.67%.
Cc1cc2c(sc3ccccc32)c(C)n1 showed an inhibition of 5.03%.
CN1C(=O)C(=Cc2ccc(N3CCOCC3)o2)C(=O)N(C)C1=O showed an inhibition of 5.8%.
O=Cc1ccc(N2CCCC2)o1 showed an inhibition of 46.4%.
With O=C(Nc1cccc2ncccc12)C12CC3CC(CC(C3)C1)C2 the inhibition was -10%.
Cc1ccccc1OCc1nnc(SCC(=O)NCc2ccccc2)n1C gave an inhibition of 2.63%.
Compound Cc1ccccc1C(=O)NC1CCN(CC(=O)NCc2cccs2)CC1 has an inhibition of 2.61%.
For COc1ccc(/C=C/C(=O)c2sc(-c3ccccc3)nc2C)cc1, the inhibition was 6.03%.
Work on Cc1ccc(N/C=C/C(=O)c2sc(-c3ccccc3)nc2C)cc1 yielded an inhibition of 3.94%.
COc1cc(S(=O)(=O)N2CCCCC2)ccc1NC(=O)Cc1ccccc1 gave an inhibition of -1.81%.
For Cc1ccc(CNC(=O)COC(=O)c2cnc(C)cn2)cc1, the inhibition was 0.26%.
For COC1=C(Nc2ccccc2)C(=O)c2ccccc2C1=O, the inhibition was 13.5%.
COC1=C(Nc2ccc(OC)cc2)C(=O)c2ccccc2C1=O gave an inhibition of 8.34%.
COc1cccc(-c2nc(-c3ccc(C(=O)O)cc3)no2)c1 gave an inhibition of -12.7%.
With O=[N+]([O-])c1cc(CN2CCN(c3ccccc3)CC2)c(O)c2ncccc12 the inhibition was 77.9%.
In the case of O=[N+]([O-])c1cc(CN2CCCC2)c2cccnc2c1O, the inhibition is reported as -5.59%.
COc1ccc(NC(=O)C2C3CCC(C3)C2C(=O)O)cc1OC (stereo unspecified) showed an inhibition of 6.44%.
In the case of COCCC(=O)Nc1ccc2c(c1)CN(C(=O)CCSC)CC2, the inhibition is reported as 3.42%.
For CCn1c(CNc2ccccc2Cl)nnc1SCC(=O)NCc1ccccc1, the inhibition was -4.41%.
Work on CCn1c(CNc2ccc(OC)cc2)nnc1SCC(=O)Nc1ccc(F)cc1 yielded an inhibition of -10.9%.
Work on CCn1c(CNc2ccc(F)cc2)nnc1SCC(=O)Nc1ccc(OC)cc1 yielded an inhibition of 2.51%.
CCn1c(CNc2ccccc2Cl)nnc1SCCN1CCCCC1 gave an inhibition of -2.66%.
Compound O=C(CSc1nnc(Cc2ccccc2)o1)Nc1ccccc1 has an inhibition of -4.88%.
Compound Cc1ccc(NC(=O)CSc2nnc(Cc3ccccc3)o2)cc1 has an inhibition of 22.6%.
Compound COCCN(C(=O)c1ccco1)C(C(=O)NC1CCCC1)c1cccs1 (stereo unspecified) has an inhibition of 0.07%.
Work on CC(OC(=O)c1snc(C(=O)NC2CCCCC2)c1N)C(=O)NC1CCCCC1 (stereo unspecified) yielded an inhibition of 2.49%.
Compound CCOC(=O)c1snc(C(=O)NC2CCCCC2)c1N has an inhibition of 5.5%.
With CCOC(=O)c1sc(C)c(C(=O)NC2CCCCC2)c1N the inhibition was 4.33%.
CC(OC(=O)c1snc(C(=O)NC2CCCCC2)c1N)C(=O)NC(C)(C)C (stereo unspecified) showed an inhibition of 39%.
Compound COc1ccc(NC(=S)Nc2ccccc2F)c(OC)c1 has an inhibition of -4.54%.
In the case of COC(=O)c1ccccc1NC(=O)C1CCCN(S(=O)(=O)c2ccc(OC)cc2)C1 (stereo unspecified), the inhibition is reported as 5.41%.
With O=C(/C=C/c1ccccc1Cl)NCc1cccs1 the inhibition was 2.96%.
Compound O=C1CC(SCc2nc3ccccc3[nH]2)C(=O)N1c1ccc(F)c(Cl)c1 (stereo unspecified) has an inhibition of -2.51%.
Cc1cccn2c(=O)c3cc(C(=O)NC(C)c4ccccc4)c(=N)n(CCCn4ccnc4)c3nc12 (stereo unspecified) showed an inhibition of 48.6%.
For C=CC(=O)NC1CC2CCC1(C)C2(C)C (stereo unspecified), the inhibition was 6.5%.
CC1(C)C2CCC1(C)C(Nc1ccccc1)C2 (stereo unspecified) gave an inhibition of 3.82%.
Compound Cc1onc(-c2c(F)cccc2Cl)c1C(=O)N1CCN(c2ncccn2)CC1 has an inhibition of 3.2%.
COc1cc(CNn2c(C)n[nH]c2=S)cc(Br)c1OCc1ccc(F)cc1 showed an inhibition of 6.01%.
CCOc1ccc(OCc2ccc(C(=O)N3CCOCC3)cc2)cc1 gave an inhibition of -3.72%.
Work on CCOc1ccc(N=C(/C(C(=O)C(=O)N2CCOCC2)=C(/O)c2ccccc2)c2ccccc2)cc1 yielded an inhibition of 70.8%.
In the case of O=C(c1ccccc1)c1cccs1, the inhibition is reported as 0.41%.
For Nc1ccc(C(=O)c2cccs2)cn1, the inhibition was -5.69%.
Work on COc1ccc(-c2csc(NC(CO)c3nc4ccccc4n3CCCO)n2)cc1 (stereo unspecified) yielded an inhibition of 1.28%.
Compound Cc1ccc(C(=O)Nc2nc(-c3cccnc3)cs2)o1 has an inhibition of 7.51%.
With Cc1cc(-c2csc(NC(=O)c3cc4ccccc4o3)n2)c(C)n1C the inhibition was -8.86%.
Cc1ccc(-c2csc(NC(=O)c3ccc(C)o3)n2)cc1 showed an inhibition of 10.4%.
Work on O=C(Nc1ccccn1)c1cc2ccccc2o1 yielded an inhibition of 9.27%.
CCCCn1nnnc1SCC(=O)N1CCOCC1 gave an inhibition of -13.6%.
Compound Cc1[nH]nc2c1C(c1cccs1)C(C#N)=C(N)O2 (stereo unspecified) has an inhibition of 8.65%.
Work on CC(O)[C@H]1CNC(=O)C(=O)N1CCC12CC3CC(CC(C3)C1)C2 (stereo partly specified) yielded an inhibition of -0.53%.
For CC(=O)Oc1ccc2oc(C)c(C(=O)N3CCOCC3)c2c1, the inhibition was -12.9%.
Work on COc1ccc(OC)c(S(=O)(=O)Nc2ccc3oc4c(c3c2)C(=O)CCC4)c1 yielded an inhibition of -4.7%.
With COc1ccc(-n2c(O)c(C(C)=NCc3ccc4c(c3)OCO4)c(=O)[nH]c2=O)cc1 the inhibition was 0.11%.
Compound CC(C)N(C(=O)CC1ON(C)C(=O)N1c1ccc(Cl)cc1)C(C)C (stereo unspecified) has an inhibition of -4.4%.
CCOC(=O)C1=C(C)N=c2s/c(=C/c3ccccc3)c(=O)n2C1c1ccc(OC)c(OC)c1 (stereo unspecified) gave an inhibition of 1%.
With CCOC(=O)C1=C(c2ccccc2)N=c2s/c(=C\c3cc(OC)c(OC)c(OC)c3)c(=O)n2C1c1cccs1 (stereo unspecified) the inhibition was -2.92%.
Compound S=C(NCCc1ccccc1)Nc1ccccc1N1CCOCC1 has an inhibition of 0.99%.
COc1ccc([N+](=O)[O-])cc1NC(=O)C(C)OC(=O)c1cccnc1Cl (stereo unspecified) showed an inhibition of -2.19%.
For CC1=C(C(=O)Nc2ccccn2)C(c2ccc(Cl)cc2)NC(=S)N1 (stereo unspecified), the inhibition was -5.44%.
In the case of CCOC(=O)c1cnc(Nc2nc3ccccc3o2)nc1CSc1ncccn1, the inhibition is reported as 0.18%.
In the case of CCOC(=O)c1cnc(Nc2nc3ccccc3o2)nc1CSC(=S)N(CC)CC, the inhibition is reported as -2.38%.
O=C1c2cc(O)cc(O)c2C(=O)c2c1cc(O)c([C@@H](CO)CCO)c2O showed an inhibition of -0.07%.
For Cc1cc(NC(=O)CCCC(=O)N(c2ccccc2)C(C(=O)NC2CCCCC2)c2cccs2)no1 (stereo unspecified), the inhibition was -3.8%.
Work on Cc1ccc([N+](=O)[O-])cc1N(CC(=O)NC1CCCC1)S(C)(=O)=O yielded an inhibition of 1.23%.
With Cc1c(/C=N\NC(=O)C2COc3ccccc3O2)c2ccccc2n1C (stereo unspecified) the inhibition was 10.6%.
In the case of C#CCNC(=O)C1=C[C@@H](C2CC2)[C@H](CCCO)[C@@H](OCC)O1, the inhibition is reported as -9.56%.
CCC(=O)Nc1nnc(-c2ccc(Cl)s2)o1 gave an inhibition of 13.6%.
With O=C(Nc1nnc(-c2ccco2)o1)C1CCCCC1 the inhibition was 3.01%.
O=C(Nc1nnc(-c2ccncc2)o1)C1CCCCC1 gave an inhibition of 0.18%.
In the case of CC(=O)Nc1nnc(-c2ccc(Cl)s2)o1, the inhibition is reported as 2.92%.
Work on Cc1cc(C(=O)COc2ccc(Cl)cc2Br)c(C)n1C yielded an inhibition of -4.24%.
In the case of CCN(CC)C(=O)C1CCCN(c2ccc([N+](=O)[O-])cc2/C=N/NC(=O)c2ccccc2)C1 (stereo unspecified), the inhibition is reported as 9.19%.
In the case of Cc1ccc(CNC(=O)CCc2nc(-c3cccs3)no2)cc1, the inhibition is reported as 6.02%.
With CCN(CC)S(=O)(=O)c1ccc(NS(=O)(=O)CC23CCC(CC2=O)C3(C)C)cc1 (stereo unspecified) the inhibition was -3.32%.
Compound C=CCNC(=O)c1ccc(-n2cccc2)cc1 has an inhibition of 8.71%.
Compound O=C(Nc1ccc(F)cc1)N1CCC(c2nc3c(nnn3Cc3cccc(Cl)c3)c(=O)[nH]2)CC1 has an inhibition of 64.2%.
N#Cc1ccc(NC(=O)N2CCC(c3nc4c(nnn4Cc4cccc(Cl)c4)c(=O)[nH]3)CC2)cc1 showed an inhibition of 69%.
Work on N/C(=N\OC(=O)CCc1ccccc1)c1ccccc1Cl yielded an inhibition of 14.4%.
For COc1cc(CNC(C)(C)CO)cc(Br)c1OCc1ccc(Cl)cc1Cl, the inhibition was 62.5%.
In the case of COc1cc(CNC(C)(C)CO)cc(Br)c1OCc1ccc(Cl)cc1, the inhibition is reported as 9.24%.
COC(=O)CCC(=O)OC1(C)C(=O)C2=CN(Cc3ccco3)C(c3ccc(OC)cc3)=CC2=C(Br)C1=O (stereo unspecified) showed an inhibition of 1.66%.
O=C(COC(=O)c1ccccn1)Nc1nccs1 showed an inhibition of -5.49%.
With Cc1cnc(NC(=O)c2sc3ccccc3c2Cl)s1 the inhibition was 3.19%.
With CCC(=O)Nc1cccc(C(=O)Nc2nccs2)c1 the inhibition was 2.64%.
With O=C(Nc1ccncc1)c1sc2ccccc2c1Cl the inhibition was 2.92%.
Work on CCCc1cc(C(=O)Nc2nnc(C)s2)cs1 yielded an inhibition of 1.88%.
Work on O=C(Nc1nccs1)c1cnccn1 yielded an inhibition of -1.5%.
With Cc1onc(-c2c(F)cccc2Cl)c1C(=O)Nc1nccs1 the inhibition was 6.17%.
COC(=O)c1nc(N)sc1-c1ccc(OC)cc1 gave an inhibition of -1.47%.
With CCCS(=O)(=O)N1CCN(Cc2ccc([N+](=O)[O-])cc2)CC1 the inhibition was 5.19%.
Work on COc1ccc(CNC(=O)COC(=O)c2ccc(Br)cc2)cc1 yielded an inhibition of 5.06%.
For CN(C)NC(=O)C(NC(=O)c1ccccc1)C12CC3CC(CC(C3)C1)C2 (stereo unspecified), the inhibition was -4.07%.
CCn1c(=O)c(C(=O)CN2CCCc3ccccc32)c(N)n(Cc2ccccc2)c1=O showed an inhibition of -5.75%.
In the case of COc1ccc(-c2nnc3n2C(C)(C)Cc2cc(OC)c(OC)cc2-3)cc1, the inhibition is reported as 3.77%.
